This excerpt belongs to a sample that is enriched for hits.
HT1080 IDH1KD tx = kills HT-1080 cells with IDH1 knockdown | HT-1080 IDH1 knockdown viability, ATP luminescence, 48 h | Potency, µM (titrated, usually from 46.1 µM), actives largely listed as cytotoxic | 2% of 360,000 active | AID 686971
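Knockdown cells (IDH1KD HT-1080) received compounds 2 h after plating at 750 cells/well and were kept 48 h at 37 °C in 5% FBS RPMI. A CellTiter-Glo luminescence read gave % activity for curve fitting.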
ALOX12 inh = inhibitors of human 12S-lipoxygenase ALOX12. P18054. purified 12hLO, xylenol orange hydroperoxide absorbance. Potency, µM (series often up to 108 µM), actives largely listed as inhibitors. 1.1% of 580,000 active. AID 1671190
Target sequence (P18054 whole entry, looked up): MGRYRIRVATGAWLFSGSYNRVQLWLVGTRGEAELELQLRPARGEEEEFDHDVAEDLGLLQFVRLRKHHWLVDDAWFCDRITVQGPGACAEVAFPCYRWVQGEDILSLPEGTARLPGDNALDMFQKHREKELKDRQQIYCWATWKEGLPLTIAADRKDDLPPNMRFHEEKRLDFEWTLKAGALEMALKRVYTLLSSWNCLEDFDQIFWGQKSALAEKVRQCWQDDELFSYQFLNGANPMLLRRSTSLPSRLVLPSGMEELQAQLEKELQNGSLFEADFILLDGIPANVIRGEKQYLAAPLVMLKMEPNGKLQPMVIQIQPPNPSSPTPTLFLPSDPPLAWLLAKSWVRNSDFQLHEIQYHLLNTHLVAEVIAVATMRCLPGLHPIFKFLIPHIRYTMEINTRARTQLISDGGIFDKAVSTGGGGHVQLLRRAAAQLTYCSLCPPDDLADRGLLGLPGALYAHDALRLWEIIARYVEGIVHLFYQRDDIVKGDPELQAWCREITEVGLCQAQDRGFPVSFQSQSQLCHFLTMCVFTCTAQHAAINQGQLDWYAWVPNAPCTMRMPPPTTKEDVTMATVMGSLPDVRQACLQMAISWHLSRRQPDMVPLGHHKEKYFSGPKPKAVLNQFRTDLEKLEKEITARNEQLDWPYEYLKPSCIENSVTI
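Purified human 12hLO at 150 nM in 25 mM Hepes, 0.01% Triton X-100, pH 7.0, preincubated 15 min at room temperature with compound. Reaction started with 40 uM arachidonic acid, 30 min at room temperature. Hydroperoxide measured by Fe-xylenol orange, 573/405 nm absorbance ratio.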
DT40 TDP1 no CPT = qHTS for Inhibitors of human tyrosyl-DNA phosphodiesterase 1 (TDP1): qHTS in cells in absence of CPT | DT40 Tdp1-/- hTDP1 cells, no CPT, ATP luminescence, 48 h | Potency, µM (series often up to 46.2 µM), actives largely listed as inhibitors | 15% of 420,000 active | AID 686978, 2013; note: nearly all actives have a fitted effect of over 55% in size
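Camptothecin absent (DMSO only). Human TDP1-complemented DT40 knockout cells, 400 cells/well, 37 °C for minimum 48 hr; ATP measured via CellTiter-Glo, 30 min dark incubation, luminescence.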
IL-1B inflam inh = inflammasome signaling inhibition, IL-1 beta readout. THP-1 LPS/ATP IL-1B secretion, AlphaLISA, 16 h; stronger effect = lower value. activity change, % at 57.5 µM. 4.7% of 360,000 active; in the data active = activity change below about -50%; inconclusive = mostly about -30% to -49%
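Secreted IL-1B measured by AlphaLISA bead assay after 16 h compound exposure of THP-1 cells; compounds (final up to 57.5 uM) added 1 h before LPS (250 ng/mL) and ATP (1.25 mM) stimulation; lower signal means less secretion.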
HT1080NT lethal = kills 2HG-producing HT-1080-NT fibrosarcoma cells | HT-1080-NT fibrosarcoma viability, CellTiter-Glo ATP luminescence, 48 h | Potency, µM (series often up to 46.1 µM), hits mostly cytotoxic | 1.6% of 360,000 active | AID 686970;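 note: NT is the 2HG producing partner of a matched IDH1 knockdown line; nearly all actives have a fitted effect of over 55% in size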
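HT-1080-NT; 750 cells/well; 5% FBS RPMI; 48 h compound, 37 degrees C; CellTiter-Glo luminescence; curve fitting and curve-class assignment.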
DT40 TDP1 CPT = growth inhibition of DT40 Tdp1-/-;hTDP1 cells with camptothecin (screen for TDP1 inhibitors). Potency, µM (top dose mostly 46.2 µM), usual class: inhibitors. AID 686979. chicken DT40 Tdp1-/-;hTDP1 cells + 20 nM CPT, ATP luminescence, 48 h. 12% of 420,000 active; note: nearly all actives have a fitted effect of over 55% in size
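Cell growth measured by CellTiter-Glo luminescence after a minimum 48 h, 37 C compound exposure with 20 nM CPT in Tdp1-knockout DT40 cells stably expressing hTDP1, seeded 400/well; qHTS titration format.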
Large screens that a line does not name were inactive. Unless noted, calls come from the whole dose curve; as a rule, active = well fitted curve in the direction sought with a large enough effect; inconclusive = small, poorly fitted or top-dose-only effect, or another doubt; inactive = no such curve, though single readings can be large; an effect the other way counts as inactive or inconclusive.

CN(c1ccc(C(=O)N2CCN(Cc3ccccc3)CC2)cc1)S(=O)(=O)c1ccc(Cl)cc1	HT1080 IDH1KD tx inconclusive, DT40 TDP1 no CPT 16µM, DT40 TDP1 CPT inconclusive (no result: IL-1B inflam inh)
CC(=O)c1cccc(NC(=O)C(C)OC(=O)c2ccc(S(C)(=O)=O)c([N+](=O)[O-])c2)c1 (configuration not stated)	DT40 TDP1 no CPT 3.2µM, DT40 TDP1 CPT 2.2µM (no result: HT1080 IDH1KD tx, ALOX12 inh, IL-1B inflam inh, HT1080NT lethal)
O=C(O)c1ccc(C=Nc2ccc(Br)cc2)cc1	none (no result: HT1080 IDH1KD tx, DT40 TDP1 no CPT, IL-1B inflam inh, HT1080NT lethal, DT40 TDP1 CPT)
Nc1nc(NC(=O)c2ccc(F)cc2)ns1	IL-1B inflam inh -72.7
CCN(CC)Cc1cc(Oc2ccc(O)c(CN(CC)CC)c2)ccc1O	DT40 TDP1 no CPT 23µM, IL-1B inflam inh -72, DT40 TDP1 CPT 21µM (no result: ALOX12 inh)
O=C(NCCc1ccc(F)cc1)C(=O)NCC(c1ccco1)S(=O)(=O)c1cccs1 (configuration not stated)	DT40 TDP1 no CPT inconclusive, DT40 TDP1 CPT inconclusive (no result: HT1080 IDH1KD tx, IL-1B inflam inh, HT1080NT lethal)
CCOC(=O)C1(Cc2cccc(F)c2)CCN(Cc2cnn(CC)c2)CC1	HT1080 IDH1KD tx inconclusive, DT40 TDP1 no CPT inconclusive
CCOc1ccccc1NC(=O)CCc1ncc(-c2ccc(C)cc2)o1	none (no result: HT1080 IDH1KD tx, DT40 TDP1 no CPT, IL-1B inflam inh, HT1080NT lethal, DT40 TDP1 CPT)
O=C(CCNS(=O)(=O)c1cccc2nonc12)N1CCN(c2cccc(Cl)c2)CC1	DT40 TDP1 no CPT 12µM, DT40 TDP1 CPT inconclusive
CCOC(=O)C1=C(N)n2c(s/c(=C\c3cccnc3)c2=O)=C(C#N)C1c1cccnc1 (configuration not stated)	none
CCOC(=O)N1CCN(C(=O)CS(=O)(=O)c2cn(Cc3ccccc3C)c3ccccc23)CC1	DT40 TDP1 no CPT inconclusive (no result: ALOX12 inh)
CCOC(=O)[C@@H](CCc1ccccc1)N[C@H](C)C(=O)N1[C@H](C(=O)O)C[C@@H]2CCC[C@@H]21	none
Cc1oc(-c2cccc(Cl)c2)nc1CN1CCC(C(=O)N2CCN(c3ccccn3)CC2)CC1	DT40 TDP1 no CPT 18.4µM, DT40 TDP1 CPT 23.1µM (no result: ALOX12 inh)
O=C(Nc1ccccc1N1CCN(C(=O)c2ccc(Cl)cc2)CC1)c1cc(Br)ccc1Cl	DT40 TDP1 no CPT 14.6µM, DT40 TDP1 CPT inconclusive
Cc1c(C(=O)Nc2nc3c(s2)CCCCC3)[nH]c2c1C(=O)CCC2	none (no result: HT1080 IDH1KD tx, DT40 TDP1 no CPT, IL-1B inflam inh, HT1080NT lethal, DT40 TDP1 CPT)
O=C(CSCC(=O)OCn1nnc2ccccc2c1=O)Nc1ccc(Cl)cc1	DT40 TDP1 no CPT inconclusive, DT40 TDP1 CPT 21µM
COc1cccc(C(=O)Nc2nc(-c3ccc(S(=O)(=O)N4CCOCC4)cc3)cs2)c1	DT40 TDP1 no CPT 12µM, IL-1B inflam inh inconclusive, DT40 TDP1 CPT 21µM
CCOC(=O)C1(CCOc2ccccc2)CCN(CC=C(C)C)CC1	DT40 TDP1 no CPT inconclusive, DT40 TDP1 CPT inconclusive
Cc1ccc(C(=O)c2ccccc2C(=O)N(C)Cc2cccs2)cc1C	none (no result: HT1080 IDH1KD tx, DT40 TDP1 no CPT, IL-1B inflam inh, HT1080NT lethal, DT40 TDP1 CPT)
CC(C)CC(=O)NC(=S)Nc1ccc(S(=O)(=O)NC(C)(C)C)cc1	DT40 TDP1 no CPT 23µM, DT40 TDP1 CPT inconclusive
Cc1occc1C(=O)N/N=C/C(Br)=C/c1ccccc1	DT40 TDP1 no CPT 11.6µM, IL-1B inflam inh -78.4, DT40 TDP1 CPT 9.2µM
COc1ccc(O)c(-c2cc(-c3cccs3)[nH]n2)c1	HT1080 IDH1KD tx inconclusive, ALOX12 inh inconclusive, DT40 TDP1 no CPT inconclusive, HT1080NT lethal inconclusive, DT40 TDP1 CPT 15µM
CN(C(=O)COC(=O)c1nc(Cl)c(Cl)c(Cl)c1Cl)C1CCS(=O)(=O)C1 (configuration not stated)	HT1080 IDH1KD tx 5.8µM, DT40 TDP1 no CPT 20.6µM, IL-1B inflam inh -99.3, HT1080NT lethal 16.4µM, DT40 TDP1 CPT 20.6µM
COc1ccccc1-c1nn(CCC(=O)Nc2cccc(C(C)=O)c2)c2nc(C)cc(C)c12	ALOX12 inh inconclusive, DT40 TDP1 no CPT 16µM, DT40 TDP1 CPT inconclusive (no result: HT1080 IDH1KD tx, IL-1B inflam inh, HT1080NT lethal)
O=[N+]([O-])c1ccc(-c2nc(Nc3ccc(O)cc3)c3ccccc3n2)cc1	ALOX12 inh inconclusive
COC(=O)/C=C/C(=O)Nc1cccc(C(F)(F)F)c1	DT40 TDP1 no CPT 15µM, IL-1B inflam inh -104, DT40 TDP1 CPT 9.2µM
Cn1cc(S(=O)(=O)N2CCCCC2)cc1C(=O)NCc1ccc(Cl)cc1	ALOX12 inh inconclusive, DT40 TDP1 no CPT inconclusive, DT40 TDP1 CPT 18.4µM (no result: HT1080 IDH1KD tx, IL-1B inflam inh, HT1080NT lethal)
CC(/C=N/NC(=O)c1cccs1)=C\c1ccccc1	DT40 TDP1 no CPT 8.2µM
CCN1C(=O)C2C(c3cccc(F)c3)NC(C)(C(=O)OC)C2C1=O (configuration not stated)	none

Assay outcomes deposited in PubChem BioAssay by National Center for Advancing Translational Sciences (NCATS).
